# In PubChem BioAssay (NCATS):
# Inconclusive results are not listed. Entries that show only a call come without a potency. The source made the active and inactive calls. Unless noted, the call rests on the fitted dose curve; in most records, active means well fitted curve in the direction sought with a large enough effect; inconclusive means small, poorly fitted or top-dose-only effect, or another doubt; inactive means no such curve, though single readings can be large; an effect the other way counts as inactive or inconclusive. Peptide text beside a SMILES is read from it.
# Key:
# [1] = S16 Schwann cell viability assay (CellTiter-Glo assay) (AID 624031);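 further: cellular ATP luminescence as a viability measure; nearly all actives have a fitted effect of over 70% in size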
# In short: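 Luminescent ATP read-out (CellTiter-Glo) after 24 h compound exposure of native S16 rat Schwann cells at 37 °C. Signals were normalized between cell-free wells and DMSO-treated cells, set as 0% activity.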
# [2] = S16 Schwann cell PMP22 intronic element firefly luciferase assay (AID 624032); further: nearly all actives have a fitted effect of over 30% in size
# In short: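 Luciferase reporter of PMP22 intronic-element expression in stably transfected S16 rat Schwann cells, read by ONE-Glo luminescence after 24 h compound exposure at 37 C. Activity scaled between DMSO (0%) and positive-control PTC124; concentration-effect curves quality-classified.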
# CP194 = test: qHTS profiling for inhibitors of Plasmodium falciparum proliferation (AID 504749); further: nearly all actives have a fitted effect of over 60% in size; further: potency means the concentration at half of the fitted maximal effect; conditions: P. falciparum in erythrocytes, SYBR Green DNA, 72 h; series mostly up to 12.8 µM
# In short: (§1)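 In a 72 h erythrocytic culture (37 C, humidified, 5% CO2) at 2.5% hematocrit and 0.3% starting parasitemia, compounds were tested; SYBR Green I in detergent lysis buffer stained parasite DNA overnight.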
# CP201 = test: as above; conditions: P. falciparum in erythrocytes, SYBR Green DNA, 72 h; series mostly up to 12.8 µM
# In short: as §1
# CP203 = test: as above; conditions: P. falciparum in erythrocytes, SYBR Green DNA, 72 h; series mostly up to 12.8 µM
# In short: as §1
# CP211 = test: as above; conditions: P. falciparum in erythrocytes, SYBR Green DNA, 72 h; series mostly up to 12.8 µM
# In short: as §1
# CP256 = test: as above; conditions: P. falciparum in erythrocytes, SYBR Green DNA, 72 h; series mostly up to 12.8 µM
# In short: as §1
# CP266 = test: as above; conditions: P. falciparum in erythrocytes, SYBR Green DNA, 72 h; series mostly up to 12.8 µM
# In short: as §1
# CP268 = test: as above; conditions: P. falciparum in erythrocytes, SYBR Green DNA, 72 h; series mostly up to 12.8 µM
# In short: as §1
# CP291 = test: as above; conditions: P. falciparum in erythrocytes, SYBR Green DNA, 72 h; series mostly up to 12.8 µM
# In short: as §1
# CP297 = test: as above; conditions: P. falciparum in erythrocytes, SYBR Green DNA, 72 h; series mostly up to 12.8 µM
# In short: as §1
# CP325 = test: as above; conditions: P. falciparum in erythrocytes, SYBR Green DNA, 72 h; series mostly up to 12.8 µM
# In short: as §1
# CP335 = test: as above; conditions: P. falciparum in erythrocytes, SYBR Green DNA, 72 h; series mostly up to 12.8 µM
# In short: as §1
# DIV30 = test: as above; conditions: P. falciparum in erythrocytes, SYBR Green DNA, 72 h; series mostly up to 12.8 µM
# In short: as §1
# Dd2 = test: as above; conditions: P. falciparum in erythrocytes, SYBR Green DNA, 72 h; series mostly up to 12.8 µM
# In short: as §1
# P93_24 = test: as above; conditions: P. falciparum in erythrocytes, SYBR Green DNA, 72 h; series mostly up to 12.8 µM
# In short: as §1
# P94_40 = test: as above; conditions: P. falciparum in erythrocytes, SYBR Green DNA, 72 h; series mostly up to 12.8 µM
# In short: as §1
# PC26 = test: as above; conditions: P. falciparum in erythrocytes, SYBR Green DNA, 72 h; series mostly up to 12.8 µM
# In short: as §1
# TAB109 = test: as above; conditions: P. falciparum in erythrocytes, SYBR Green DNA, 72 h; series mostly up to 12.8 µM
# In short: as §1
# [3] = biological target: Mitogen-activated protein kinase 10 (Mus musculus) (UniProt Q61831); test: JNK3 AlphaScreen Assay (AID 530; active means well fitted curve in either direction with a large enough effect, not every such curve was filed as active;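 further: kinase came from lysate of stimulated human HepG2 cells; signal reports phosphorylation of biotinylated GST-cJun 1-79 at Ser73 with 10 µM ATP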)
# In short: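 Kinase buffer: 20 mM Tris-HCl pH 7.6, 10 mM MgCl2, 1 mM DTT, 0.1 mM Na3VO4, 0.01% Tween-20; ATP 10 uM. Substrate biotin-GST-cJun(1-79), enzyme from activated HepG2 lysates. Detection by Ser73 phospho-antibody AlphaScreen.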
Structure (SMILES),outcome [1],Potency [2],Potency (CP194),Potency (CP201),Potency (CP203),Potency (CP211),Potency (CP256),Potency (CP266),Potency (CP268),Potency (CP291),Potency (CP297),Potency (CP325),Potency (CP335),Potency (DIV30),Potency (Dd2),Potency (P93_24),Potency (P94_40),Potency (PC26),Potency (TAB109),Potency [3]
COc1ccc2cc(C(C)CO)ccc2c1 (centres undefined),inactive,inactive,inactive,inactive,inactive,inactive,inactive,inactive,inactive,inactive,inactive,inactive,inactive,inactive,inactive,inactive,inactive,inactive,inactive,–
COC(=O)C(Cc1ccccc1)NC(=O)C(N)CC(=O)O (stereo not drawn) (H-Asp-Phe-OMe; configuration not given here),inactive,inactive,inactive,inactive,inactive,inactive,inactive,inactive,inactive,inactive,inactive,inactive,inactive,inactive,inactive,inactive,inactive,inactive,inactive,–
Nc1nc2ncc(CNc3ccc(C(=O)NC(CCC(=O)O)C(=O)O)cc3)nc2c(=O)[nH]1 (centres undefined),inactive,inactive,inactive,inactive,inactive,inactive,inactive,inactive,inactive,inactive,inactive,inactive,inactive,inactive,inactive,inactive,inactive,inactive,inactive,–
CCC(C)C(=O)OC1CCC=C2C=CC(C)C(CCC3CC(O)CC(=O)O3)[C@@H]21 (some centres undefined),inactive,inactive,inactive,inactive,inactive,inactive,inactive,inactive,inactive,inactive,inactive,inactive,inactive,inactive,–,inactive,inactive,inactive,inactive,–
CC[C@@]12CCCN3CCc4c(n(c5ccccc45)[C@](O)(C(=O)OC)C1)C32 (some centres undefined),inactive,inactive,inactive,inactive,inactive,inactive,inactive,inactive,inactive,inactive,inactive,inactive,inactive,inactive,–,inactive,inactive,inactive,inactive,–
COc1cc(C2c3cc4c(cc3C(O[C@@H]3OC5COC(c6cccs6)OC5C(O)C3O)C3COC(=O)C23)OCO4)cc(OC)c1O (some centres undefined),inactive,–,1.69 µM (active),4.78 µM (active),3.79 µM (active),3.38 µM (active),3.16 µM (active),4.78 µM (active),4.26 µM (active),4.26 µM (active),4.78 µM (active),4.78 µM (active),1.69 µM (active),2.13 µM (active),1.41 µM (active),1.58 µM (active),1.26 µM (active),3.79 µM (active),2.24 µM (active),–
COC(=O)N/N=C/C1=C[N+](=O)c2ccccc2[N+]1=O,inactive,inactive,inactive,inactive,–,inactive,inactive,inactive,inactive,inactive,inactive,inactive,inactive,inactive,inactive,inactive,inactive,inactive,inactive,–
OCC1O[C@H](OC2C(CO)O[C@@](O)(CO)C2O)C(O)C(O)C1O (some centres undefined),inactive,inactive,inactive,inactive,inactive,inactive,inactive,inactive,inactive,inactive,inactive,inactive,inactive,inactive,inactive,inactive,inactive,inactive,inactive,–
CC(=O)N[C@@H]1C(O)OC(CO)C(O)C1O (some centres undefined),inactive,inactive,inactive,inactive,inactive,inactive,inactive,inactive,inactive,inactive,inactive,inactive,inactive,inactive,–,inactive,inactive,inactive,inactive,–
C[C@]12C=CC(=O)C=C1CCC1C2C(O)C[C@]2(C)C1CC[C@]2(O)C(=O)CO (some centres undefined),inactive,inactive,inactive,inactive,inactive,inactive,inactive,inactive,inactive,inactive,inactive,inactive,inactive,inactive,inactive,inactive,inactive,inactive,inactive,–
CC1(C)OC2CC(=O)OC[C@@]23C1CC(=O)[C@]1(C)C3CC[C@@]2(C)C(c3ccoc3)OC(=O)C3O[C@@]321 (some centres undefined),inactive,inactive,inactive,inactive,inactive,inactive,inactive,inactive,inactive,inactive,inactive,inactive,inactive,inactive,inactive,inactive,inactive,inactive,inactive,–
C[C@]1(c2ccccc2)OC(C(=O)O)=CC1=O,inactive,inactive,inactive,inactive,inactive,inactive,inactive,inactive,inactive,inactive,inactive,inactive,inactive,inactive,inactive,inactive,inactive,inactive,inactive,inactive
CN(C)CCCOC1C(C(O)CO)OC2OC(C)(C)O[C@@H]21 (some centres undefined),–,inactive,inactive,inactive,inactive,inactive,inactive,inactive,inactive,inactive,inactive,inactive,inactive,inactive,inactive,inactive,inactive,inactive,inactive,–
CNC1C(OC2C(O[C@@H]3C(O)C(O)[C@@H](N=C(N)N)C(O)C3N=C(N)N)OC(C)[C@@]2(O)CO)OC(CO)C(O)C1O (some centres undefined),inactive,inactive,inactive,inactive,–,inactive,inactive,inactive,inactive,inactive,–,inactive,inactive,inactive,inactive,inactive,inactive,inactive,inactive,–
